Screening results as filed in PubChem BioAssay.
The entries come from a sample that favours hits as a whole.
Giardia FBPA inh = inhibitors of Giardia lamblia fructose-1,6-bisphosphate aldolase; A8B2U2; purified Giardia FBPA; Potency, µM (highest dose often 59.6 µM), inactives show at the top dose activity, negative = inhibition, actives largely listed as inhibitors; 290,000 compounds, 0.71% hits; also: potency is read from the fitted curve at half-maximal effect; % is scaled to controls: 0 for no effect and ±100 for the full control effect; nearly all actives have a fitted effect of over 55% in size
Target sequence (A8B2U2 whole entry, looked up): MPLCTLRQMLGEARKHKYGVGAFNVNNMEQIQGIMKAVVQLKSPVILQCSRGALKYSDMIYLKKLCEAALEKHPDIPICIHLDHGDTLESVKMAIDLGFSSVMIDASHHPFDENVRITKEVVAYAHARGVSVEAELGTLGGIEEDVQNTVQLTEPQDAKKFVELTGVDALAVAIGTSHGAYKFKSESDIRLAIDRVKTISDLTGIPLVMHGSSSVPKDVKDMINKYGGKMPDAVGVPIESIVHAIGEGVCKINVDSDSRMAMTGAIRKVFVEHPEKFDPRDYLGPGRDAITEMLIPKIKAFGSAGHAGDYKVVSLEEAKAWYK
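Giardia FBPA (40 nM reagent) was preincubated 10 min at RT with compound (up to 57.5 uM final), then substrate plus GAPDH/TPI/NAD/arsenate coupling system with diaphorase/resazurin was added; resorufin fluorescence (525/598 nm) was read after 20 min.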
LmPK inhibitor = blocks Leishmania mexicana pyruvate kinase activity. purified LmPK, Kinase-Glo ATP luminescence, 1 h. Potency, µM (titrated, usually from 57.5 µM), inactives show top-dose activity change, negative = inhibition, actives largely listed as inhibitors. 290,000 compounds, 0.37% hits; also: potency is read from the fitted curve at half-maximal effect; % is scaled to controls: 0 for no effect and ±100 for the full control effect
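Pyruvate kinase activity monitored as ATP production (luciferase luminescence). Conditions: 0.1 nM enzyme, 0.5 mM PEP, 0.1 mM ADP, 1 h, RT; normalized against uninhibited and no-enzyme wells.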
Shiga toxin inh = inhibitors of Shiga toxin in Vero cells; Vero cells, Shiga toxin protein synthesis inhibition reporter; inhibition, % at 38.7 µM; 290,000 compounds, 9.2% hits; in the data active = inhibition mostly above about 28%, no sharp cut-off; inactive = mostly below about 43%; also: 0% is about no effect
Sm TGR inh = blocks Schistosoma mansoni thioredoxin glutathione reductase | Q962Y6 | AID 485364 | 360,000 compounds, 3% hits | Potency, µM (doses to about 114 µM), inactives show at the highest dose activity change, negative = inhibition, hits mostly inhibitors | purified TGR, DTNB reduction, TNB absorbance 405 nm; also: potency is read from the fitted curve at half-maximal effect; % is scaled to controls: 0 for no effect and ±100 for the full control effect; nearly all actives have a fitted effect of over 60% in size
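First, TGR (20 nM dispensed) and NADPH were mixed with compound. Second, a 15 min room-temperature incubation followed. Third, further NADPH and then DTNB were added to start the reaction. Finally, TNB absorbance was monitored kinetically.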
TbPYK inhibitor = blocks Trypanosoma brucei pyruvate kinase. Q57TT1. TbPYK enzyme, Kinase-Glo Plus ATP luminescence, 45 min. Potency, µM (series often up to 76.8 µM), inactives show at the top dose activity, negative = inhibition, usual class: inhibitors. 410,000 compounds, 0.12% hits; also: potency is read from the fitted curve at half-maximal effect; % is scaled to controls: 0 for no effect and ±100 for the full control effect; nearly all actives have a fitted effect of over 50% in size
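Readout: single end-point luminescence (Kinase-Glo Plus, 10 min). Reaction conditions were TbPYK/substrate plus 130 uM ADP, 45 min at RT, pH 7.2 TEA buffer. No-enzyme wells served as controls, and data were normalized before concentration-response fitting.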
Cycloheximide cs = affects cycloheximide protein synthesis inhibition readout, counter-screen. cell reporter, cycloheximide protein synthesis inhibition counterscreen. 300,000 compounds, 12% hits. max response, %; in the data active = max response mostly above about 13%, no sharp cut-off; inactive = mostly below about 14%; also: read at 38.3 µM for the half of the compounds with a filed dose; 0% is about no effect
Active calls of the source: *; u = inconclusive; x = no result shown; + = active, no number; [ ] = remark or other dose. Unless noted, calls follow the shape of the dose curve; as a rule, active = well fitted curve in the direction sought with a large enough effect; inconclusive = small, poorly fitted or top-dose-only effect, or another doubt; inactive = no such curve, though single readings can be large; an effect the other way counts as inactive or inconclusive.

SMILES	Giardia FBPA inh	LmPK inhibitor	Shiga toxin inh	Sm TGR inh	TbPYK inhibitor	Cycloheximide cs
COc1ccc(C(=O)CCC(=O)Nc2ccccc2C)cc1	x	x	x	-8.7%	2.5%	x
NS(=O)(=O)c1ccc(NNC(=O)c2ccccc2C(=O)O)cc1	-17.4%	4.5%	89.5	-0.3%	-0.4%	28.6*
Cc1ccc(NC(=S)Nc2ccc(C(C)C)cc2)cc1S(=O)(=O)N1CCCCCC1	-3.2%	2.8%	81.7*	-6.3%	-9.5%	27.8*
COc1ccccc1C/C(N)=N/OC(=O)/C=C/c1ccccc1	0.1%	0.2%	52.7*	-5.1%	-0.2%	21.9*
N#C/C(=C/c1ccc(N2CCCCC2)cc1)c1cccc(F)c1	-4.0%	-10.2%	25.2	0.8%	-8.3%	36.4*
COc1ccccc1-c1noc(COC(=O)c2ccc(Br)o2)n1	x	x	x	2.9%	9.9%	x
COCC(=O)N1CCC2(CC1)CN(c1cccc(-c3ccccc3)c1)C2	1.8%	x	x	x	-12.7%	x
O=C(NNC1CC(=O)N(c2ccccc2)C1=O)c1ccco1 (configuration not stated)	7.6%	0.4%	16.8	x	-2.0%	3.8
Cc1ccc(-n2c3c(c(=O)[nH]c2=O)C(NC(=O)c2ccccc2C)(C(F)(F)F)C(=O)N3)cc1 (configuration not stated)	x	x	x	0.3%	4.8%	x
Cc1ccc2nc(NCc3ccccc3)c3nnnn3c2c1	x	x	x	23.9%	6.5%	x
CN1CCCC(C(=O)c2ccc(-c3ccccc3)cc2)C1 (configuration not stated)	9.0%	-2.1%	33.9*	-9.1%	-16.8%	23.1*
O=C1COc2ccc(-c3cc(-c4ccccc4)c4c(n3)-c3cc(Cl)ccc3OC4)cc2N1	x	x	x	10.3%	7.6%	x
Cc1ccc(S(=O)(=O)c2nnn3c2nc(N2CCOCC2)c2sccc23)cc1C	x	x	x	-1.4%	-7.6%	x
O=C(NCc1ccccn1)c1cc(-c2ccccc2)on1	2.6%	-6.1%	140.5*	1.7%	-12.7%	35.5*
CC1CCCCN1S(=O)(=O)c1ccc(C(=O)Nc2sc3c(c2C(N)=O)CC(C)(C)NC3(C)C)cc1 (configuration not stated)	x	x	x	7.5%	1.9%	x
N#C/C(=C\c1c(N2CCCCCC2)nc2ccccn2c1=O)C(=O)NCc1ccco1	-6.9%	6.8%	41.4	-6.1%	-1.3%	37.7*
CC[C@@]1(c2ccccc2OC)C(=O)N(C(=O)OC)N1C(=O)OC	1.1%	-4.3%	23.5*	25.1µM*	-1.1%	24.5*
Cc1cccnc1NC(=O)C1CC(=O)N(c2ccc3c(c2)OCCO3)C1 (configuration not stated)	x	x	x	0.3%	-2.3%	x
O=C(CCl)N(CCc1ccccc1)CCc1ccccc1	-6.1%	-0.8%	-3.1	12.6µM*	3.8%	19.4
COc1cccc(NC(=O)CSC2=Nc3ccccc3C3=NC(CCC(=O)NCCc4ccccc4)C(=O)N23)c1 (configuration not stated)	x	x	x	-0.8%	-5.4%	x
C[C@@H]1CN(S(=O)C(C)(C)C)[C@@H](CCO)/C1=C\c1ccccc1 (some centres not stated)	x	x	x	x	-7.0%	x
COC(=O)c1ccc2c(c1)c(C#Cc1ccccc1)c(-c1ccccc1)n2C	-2.9%[89.2 µM]	x	+	x	5.0%	59.9*
COc1cccc(CNc2ccc([N+](=O)[O-])cc2Cl)c1O	-6.4%	1.2%[11.5 µM]	44.2	9.4%	5.4%	38.9*
CCOc1ccc(CCNC(=O)COC(=O)c2ccc(Br)o2)cc1OCC	x	x	x	-20.1%	2.4%	x
O=C(/C=C/NNC(=O)c1ccc(Cl)cc1)c1ccccc1	-22.5%	4.3%	46.8*	u	-4.2%	31.1*
SMILES	Giardia FBPA inh	LmPK inhibitor	Shiga toxin inh	Sm TGR inh	TbPYK inhibitor	Cycloheximide cs
O=C(O)CCCNC(=O)/C=C/c1ccco1	-9.3%	9.5%	-9.2	4.47µM*	-3.2%	-2.3
CCCC[C@@H]1CCCO[C@@](C(=O)NCc2ccc(C)o2)(C(F)(F)F)C1	-5.2%	x	3.9	x	u	-2.7
COc1ccccc1CNS(=O)(=O)c1ccc2c(c1)NC(=O)CC(=O)N2	x	x	x	-11.0%	0.3%	x
CCN(C(=O)c1cc2c(=O)n3ccccc3nc2s1)C1CCCCC1	0.4%	2.7%	43.6*	-3.1%	0.5%	17.6
COCCN1CCn2c(nc3cc(NC(=O)Cn4nc(C)c5ccccc5c4=O)ccc32)C1	-2.6%	1.0%	-12.0	25.1µM*	-5.3%	-1.3
COc1cc(N2C(=O)C=CC2=O)ccc1N1C(=O)C=CC1=O	x	x	x	x	4.47µM*	x
COc1cc(NC(=O)COc2cccc(OC)c2)cc(OC)c1	0.4%	1.6%	-1.2	-0.3%	-3.1%	8.9
N#CC(NC(=O)OCc1ccccc1)c1ccccc1 (configuration not stated)	x	x	x	0.3%	2.6%	x
COc1ccc(C(=O)CSc2n[nH]c(=O)n2Cc2ccco2)cc1	10.0%	0.8%	43.7*	-23.4%	-8.9%	32.4*
COc1ccc(N2C(=O)CC(N3CCC(c4nc5ccccc5[nH]4)CC3)C2=O)cc1 (configuration not stated)	-23.6%	-10.6%	0.3	39.8µM*	2.1%	-2.1
COc1ccc(O[C@H]2C=C[C@@H](c3ccccc3)O[C@H]2COC(=O)CC/C(C)=N/OCC[C@@H]2C=C[C@H](OC(C)=O)[C@H](COC(C)=O)O2)cc1	-1.5%[12.9 µM]	x	x	x	x	x
O=C(NNC(=O)c1cc(Cl)ccc1O)c1cccs1	u	3.7%	49.3*	-0.2%	-1.1%	28.6*
O=C(c1ccc(CSc2nc3ccncc3n2Cc2ccc(F)cc2)cc1)N1CCCCCC1	x	x	x	-4.6%	9.1%	x
COc1ccc(-c2noc(-c3cccc(Cl)c3)n2)cc1OC	-3.6%	-1.0%	11.1	-0.9%	-0.5%	2.2
COc1ccc(-n2ccnc(NCc3cccs3)c2=O)cc1OC	x	x	x	-18.6%	-5.2%	x
COc1ccc(-c2cc(=O)oc3c4c(ccc23)OCN(Cc2cccc(OC)c2)C4)cc1	x	x	x	0.6%	-4.4%	x
N#Cc1c(SCC(=O)Nc2ccc(C(F)(F)F)cc2)sc2c(O)cc(=O)[nH]c12	-4.3%	-3.0%	-4.0	-25.9%	-5.1%	-5.1
